The record followed here is PubChem BioAssay.

Calls of active or inactive are those of the source.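 The calls were made as follows, unless noted: active = inhibition above 20% together with a positive visual image hit; inconclusive = visual image hit but inhibition not above 20%; inactive = no visual image hit.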

Assay [1] in a line: inhibitors of TNFa-induced NFkB p65 translocation, primary screen, imaging, HUVEC, MLSMR starter and 10KST1 sets (AID 438).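 Also: compound added about 3h40 before a 20 min TNFalpha stimulation.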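 As to inhibition: signal is the nuclear over cytoplasmic p65 intensity ratio per well.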 The conditions noted are these: HUVEC TNFa-induced p65 nuclear translocation; cell count: measured here: nuclei count (cytotoxicity indicator), at 2.08 µM; inhibition: at 2 µM, stronger effect = higher value, 0% TNFa-plus-vehicle, 100% no-TNFa wells.
The nature of assay [2]: inhibitors of mutant huntingtin aggregation, primary screen, imaging, exon1htt(103Q)mCFP cells, high-content imaging (AID 483;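 active = visual image review flags a hit and inhibition of aggregation exceeds 20%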;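 also: compound exposure lasted 3 days before fixation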;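 as to nuclei count: percent of the per-plate median nuclei count of sample wells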). The conditions noted are these: exon1htt(103Q)mCFP cell line, aggregate imaging, at 2 µM; inhibition of aggregation: stronger effect = higher value; nuclei count: measured here: cell count, toxicity.
The nature of assay [3]: inhibitors of E-selectin induction by TNFa, primary screen, imaging, HUVEC, immunofluorescence, MLSMR starter and 10KST1 sets (AID 487;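 active = visually confirmed hit in the image check and inhibition above 20%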;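 as to inhibition: signal is fraction of cell area covered by stained E-selectin grains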;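 as to nuclei count: 100% = median nuclei count of all wells on the same plate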). The conditions noted are these: HUVEC TNFalpha-induced E-selectin immunofluorescence imaging, at 2 µM; inhibition: stronger effect = higher value; nuclei count: measured here: cell number, toxicity.
Assay [4] addresses Voltage-gated potassium channel subunit beta-2 (Rattus norvegicus) (UniProt P62483). Nature of the assay: KvBeta enzyme negative modulators, primary screen, biochemical, NADPH fluorescence (AID 622;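 active = fluorescence slope higher than the sample average by over 3 SD, cut at about -0.22 in these data, passing the limit was not always enough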;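 also: slope of raw intensity against log time taken from 70 to 1610 s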). The conditions noted are these: recombinant KvBeta, 4-cyanobenzaldehyde reduction, at 10 µM, stronger effect = higher value.
Assay [5] has the same target. Nature of the assay: KvBeta positive modulators, primary screen, biochemical, NADPH fluorescence (AID 623;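 active = NADPH fluorescence slope more negative than the mean of all samples by about 3 SD, 99.7% confidence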;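 also: fluorescence intensity change per second fitted from 20 to 320 s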). The conditions noted are these: Recombinant KvBeta, NADPH fluorescence decrease slope, 10 min; at 10 µM; stronger effect = lower value.
The target in assay [6] is Alpha-2C adrenergic receptor (Homo sapiens) (UniProt P18825). Nature of the assay: modulators of alpha2C/GIRK thallium flux, primary screen, cell-based, HEK293 alpha2C/GIRK1/2 (AID 624;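 active = fluorescence slope after compound addition differing from the mean of all screened samples at 99.7% confidence, in either direction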;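 also: slope of fluorescence ratio to pre-addition baseline per second over 15 to 24 s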). The conditions noted are these: thallium flux BTC fluorescence, at 10 µM, actives lie on both sides.
Alpha-2C adrenergic receptor (Homo sapiens), sequence (P18825 whole entry, looked up): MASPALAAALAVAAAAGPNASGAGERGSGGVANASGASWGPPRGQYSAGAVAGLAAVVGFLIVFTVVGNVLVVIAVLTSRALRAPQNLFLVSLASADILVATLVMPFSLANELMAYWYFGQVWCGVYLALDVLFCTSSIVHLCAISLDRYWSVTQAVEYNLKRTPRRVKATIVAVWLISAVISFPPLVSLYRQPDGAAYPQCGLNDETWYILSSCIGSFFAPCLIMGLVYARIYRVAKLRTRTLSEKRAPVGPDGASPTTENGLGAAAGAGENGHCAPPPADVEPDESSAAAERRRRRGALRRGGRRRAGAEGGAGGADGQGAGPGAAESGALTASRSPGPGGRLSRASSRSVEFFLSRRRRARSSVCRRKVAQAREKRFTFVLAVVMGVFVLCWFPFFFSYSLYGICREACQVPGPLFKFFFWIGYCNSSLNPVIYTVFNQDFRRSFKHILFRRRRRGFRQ
Assay [7] is described as follows: inhibitors of Sendai virus-induced IRF3 signaling, primary screen, TLR/RLR signaling modifier project, cell-based, Sendai virus stimulus, luciferase, 10K MLSCN set (AID 602276;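 active = inhibition at or above 50% at 10 µM; inactive = inhibition below 50%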;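 also: firefly luciferase from ISG56 promoter only with Renilla not read in this screen; 0% = Sendai virus plus DMSO and 100% = medium plus DMSO without virus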). The conditions noted are these: HEK293 RL24 IRF3 luciferase reporter, at 10 µM, stronger effect = higher value.
Assay [8] is described as follows: inhibitors of poly I:C-induced TLR3 signaling, primary screen, cell-based, poly I:C stimulus, luciferase, 10K MLSCN set (AID 602277;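 active = inhibition of the reporter signal at or above 50%; inactive = inhibition below 50%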). The conditions noted are these: HEK293-TLR3 RL24 IRF3 luciferase reporter, at 10 µM, stronger effect = higher value.

Voltage-gated potassium channel subunit beta-2 (Rattus norvegicus), sequence (P62483 whole entry, looked up): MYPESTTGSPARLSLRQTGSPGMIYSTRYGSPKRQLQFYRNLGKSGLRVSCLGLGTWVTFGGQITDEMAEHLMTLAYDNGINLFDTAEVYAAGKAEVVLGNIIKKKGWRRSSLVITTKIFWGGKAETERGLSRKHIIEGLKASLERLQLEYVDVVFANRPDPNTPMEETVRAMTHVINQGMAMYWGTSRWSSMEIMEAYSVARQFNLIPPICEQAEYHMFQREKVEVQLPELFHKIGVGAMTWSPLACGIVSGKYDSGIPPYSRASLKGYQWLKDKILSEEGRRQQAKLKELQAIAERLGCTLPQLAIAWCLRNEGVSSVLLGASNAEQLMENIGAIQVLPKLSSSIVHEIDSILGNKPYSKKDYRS

Consider `CCc1ccc(CNCc2cccnc2)cc1`, for which, in assay [1], the cell count worked out at 273. The inhibition in assay [1] is -1.6% (inactive); in assay [3], -19.3% (inactive); in assay [7], 3.34% (inactive); in assay [8], 18.6% (inactive). Also, the inhibition of aggregation in assay [2] was 18% (inactive). In addition, the nuclei count is 101% in assay [2] and 116% in assay [3]. The fluorescence slope in assay [4] was -0.464 (inactive). In assay [5], the NADPH fluorescence slope is -3e-05 (inactive). Also, in assay [6], the slope was 0.00429 (inactive).

In the case of `Nc1nc(N2C(=O)C3CC=CCC3C2=O)nn1-c1ccccc1` (centres undefined), in assay [1], the cell count amounted to 444. The inhibition was 20.1% (inactive) in assay [1], -23.5% (inactive) in assay [3], -8.69% (inactive) in assay [7] and 23.3% (inactive) in assay [8]. Further, in assay [2], the inhibition of aggregation is -11.6% (inactive). For the same compound, the nuclei count was found to be 109% in assay [2] and 132% in assay [3]. Further, in assay [4], the fluorescence slope was -0.474 (inactive). Further, the NADPH fluorescence slope in assay [5] is 2.4e-05 (inactive). In addition, the slope in assay [6] was 0.00364 (inactive).

In the case of `O=C(NC1CCCCC1)c1cc2nc(-c3ccco3)cc(C(F)(F)F)n2n1`, the cell count in assay [1] was found to be 455. Besides, the inhibition was -5.7% (inactive) in assay [1], -46% (inactive) in assay [3], 10.5% (inactive) in assay [7] and 10.6% (inactive) in assay [8]. Besides, the inhibition of aggregation in assay [2] is 12.4% (inactive). In addition, the nuclei count was 92.7% in assay [2] and 156% in assay [3]. Besides, the fluorescence slope in assay [4] was -0.218 (inactive). Moreover, the NADPH fluorescence slope in assay [5] was -5.6e-05 (inactive). Besides, the slope in assay [6] is 0.00549 (inactive).

For `CCOC(=O)c1sc2nc(NC(=O)C3CCCCC3)sc2c1C`, the cell count in assay [1] was found to be 570. In addition, the inhibition was -0.8% (inactive) in assay [1], 19.5% (inactive) in assay [3], -10.3% (inactive) in assay [7] and -9.22% (inactive) in assay [8]. Besides, the inhibition of aggregation in assay [2] was 4.6% (inactive). Also, the results for the nuclei count in assay [2] and in assay [3] were 92.9% and 96%, respectively. Also, the fluorescence slope in assay [4] was -0.533 (inactive). Moreover, the NADPH fluorescence slope in assay [5] is -2.5e-05 (inactive). The slope in assay [6] was 0.00612 (inactive).

Consider `Cc1ccccc1Cc1c(C)nc2c(C(=O)N3CCN(Cc4ccc5c(c4)OCO5)CC3)cnn2c1C`, for which the cell count in assay [1] is 631. The inhibition in assay [1] was -4.4% (inactive); in assay [3], -11.8% (inactive); in assay [7], 10.8% (inactive); in assay [8] it was 27.9% (inactive). Besides, the inhibition of aggregation in assay [2] was 19.5% (inactive). Also, the nuclei count turned out to be 132% in assay [2] and 95.4% in assay [3]. In addition, the fluorescence slope in assay [4] was -0.415 (inactive). The NADPH fluorescence slope in assay [5] is -1.3e-05 (inactive). In assay [6], the slope was 0.00443 (inactive).

For the compound `O=C(CNC(=O)c1cc2ccccc2o1)NCc1cccs1`, in assay [1], the cell count worked out at 420. Besides, the inhibition in assay [1] is 3.6% (inactive); in assay [3] it was -57.3% (inactive); in assay [7] it was 5.59% (inactive); in assay [8] it was 16.2% (inactive). In assay [2], the inhibition of aggregation was -2.1% (inactive). Moreover, the nuclei count turned out to be 107% in assay [2] and 112% in assay [3]. Moreover, the fluorescence slope in assay [4] was -0.469 (inactive). Further, in assay [5], the NADPH fluorescence slope was -1.5e-06 (inactive). Besides, the slope in assay [6] is 0.0103 (inactive).

In the case of `CCCn1c(C)cc(C(=O)COc2ncnc3sccc23)c1C`, the cell count in assay [1] amounted to 312. For the same compound, the inhibition is 2.9% (inactive) in assay [1], -66.8% (inactive) in assay [3], -64% (inactive) in assay [7] and -108% (inactive) in assay [8]. For the same compound, the inhibition of aggregation in assay [2] is 11.2% (inactive). Also, the nuclei count came to 65.8% in assay [2] and 115% in assay [3]. For the same compound, the fluorescence slope in assay [4] is -0.556 (inactive). The NADPH fluorescence slope in assay [5] was 2.3e-05 (inactive). The slope in assay [6] is 0.00512 (inactive).

Consider `CCOC(=O)c1ccc(Oc2nc(SC)nc(N(C)C)n2)cc1`, for which the cell count in assay [1] came out at 467. In addition, the inhibition in assay [1] was 5.5% (inactive); in assay [3], -308% (inactive); in assay [7] it was 3.96% (inactive); in assay [8], 4.44% (inactive). Further, the inhibition of aggregation in assay [2] is -5.2% (inactive). In addition, the nuclei count in assay [2] was 110%; in assay [3], 133%. Moreover, in assay [4], the fluorescence slope was -0.34 (inactive). Moreover, the NADPH fluorescence slope in assay [5] is 7.8e-06 (inactive). In addition, the slope in assay [6] is 0.00652 (inactive).

For `COc1ccc(OCCN2C(=O)NC(C)(c3ccc(C)cc3)C2=O)cc1` (centres undefined), the cell count in assay [1] came out at 391. For the same compound, the inhibition in assay [1] is -14.7% (inactive); in assay [3], -84.6% (inactive); in assay [7], 12.5% (inactive); in assay [8] it was 5.61% (inactive). Besides, in assay [2], the inhibition of aggregation is -4.1% (inactive). Moreover, the figures for the nuclei count in assay [2] and in assay [3] were 108% and 138%, respectively. In addition, the fluorescence slope in assay [4] was -0.496 (inactive). Moreover, the NADPH fluorescence slope in assay [5] was -6.9e-05 (inactive). The slope in assay [6] was 0.00469 (inactive).

For the compound `CCCc1cc(C(=O)Nc2ccccc2SC)no1`, the cell count in assay [1] was found to be 849. The inhibition in assay [1] is 5.8% (inactive); in assay [3] it was -35.7% (inactive); in assay [7] it was -22% (inactive); in assay [8], -51.6% (inactive). The inhibition of aggregation in assay [2] is -12.6% (inactive). Further, the nuclei count worked out at 108% in assay [2] and 121% in assay [3]. The fluorescence slope in assay [4] is -0.597 (inactive). The NADPH fluorescence slope in assay [5] is -2.4e-05 (inactive). Also, the slope in assay [6] was 0.00474 (inactive).

As for `Cc1cccc2c(=O)oc(-c3ccc4c(c3)C(=O)N(CC3CCCO3)C4=O)nc12` (centres undefined), the cell count in assay [1] came to 349. The inhibition in assay [1] is 1.9% (inactive); in assay [3], -6.3% (inactive); in assay [7], 16.1% (inactive); in assay [8] it was 14.4% (inactive). The inhibition of aggregation in assay [2] is -22.2% (inactive). Further, the figures for the nuclei count in assay [2] and in assay [3] were 107% and 58.4%, respectively. For the same compound, the fluorescence slope in assay [4] is -0.521 (inactive). Also, in assay [5], the NADPH fluorescence slope was 2.4e-05 (inactive). Also, the slope in assay [6] was 0.0053 (inactive).

In the case of `COc1cc(Cl)c(C)cc1NC(=O)COC(=O)c1cnc(C)cn1`, the cell count in assay [1] amounted to 345. Further, the inhibition in assay [1] was 3.8% (inactive); in assay [3], -118% (inactive); in assay [7], -3.59% (inactive); in assay [8], 12.5% (inactive). Moreover, the inhibition of aggregation in assay [2] is 16.5% (inactive). Besides, the nuclei count in assay [2] is 95.2%; in assay [3] it was 110%. Also, the fluorescence slope in assay [4] was -0.51 (inactive). Also, the NADPH fluorescence slope in assay [5] was 3.8e-05 (inactive). Moreover, the slope in assay [6] is 0.00519 (inactive).

With `Cc1nc2ccccc2c2oc(C(=O)NCCCN3CCCC3=O)cc12`, the cell count in assay [1] was determined as 472. Further, the inhibition was 1.3% (inactive) in assay [1], -36.2% (inactive) in assay [3], 10.3% (inactive) in assay [7] and 7.6% (inactive) in assay [8]. Further, in assay [2], the inhibition of aggregation was -37.4% (inactive). Further, the results for the nuclei count in assay [2] and in assay [3] were 76% and 106%, respectively. Also, in assay [4], the fluorescence slope is -0.527 (inactive). The NADPH fluorescence slope in assay [5] is -2e-05 (inactive). In addition, the slope in assay [6] was 0.00837 (inactive).

For the compound `COc1cc(S(=O)(=O)n2nnc3ccccc32)c(OC)cc1Cl`, in assay [1], the cell count was 629. The inhibition in assay [1] is -3.3% (inactive); in assay [3] it was -51.9% (inactive); in assay [7], 13.5% (inactive); in assay [8], -7.7% (inactive). For the same compound, the inhibition of aggregation in assay [2] is -68.5% (inactive). In addition, the values for the nuclei count in assay [2] and in assay [3] were 93% and 122%, respectively. Besides, the fluorescence slope in assay [4] is -0.382 (inactive). In addition, the NADPH fluorescence slope in assay [5] is 3.8e-05 (inactive). In assay [6], the slope is 0.00868 (inactive).
